TMEM16A inh = mouse TMEM16A channel inhibition, primary screen. Q8BHY3. HEK293 TMEM16A/YFP iodide influx fluorescence, ionomycin. normalized B-score (activity score, 25-100; higher = stronger inhibition) at 10 µM. 1.2% of 310,000 active;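 active = ratio plate-corrected score three or more library SD toward inhibition, starting fluorescence score within five deviations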;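 also: score derived from kinetic fluorescence span divided by baseline fluorescence per well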
Target sequence (Q8BHY3 whole entry, looked up): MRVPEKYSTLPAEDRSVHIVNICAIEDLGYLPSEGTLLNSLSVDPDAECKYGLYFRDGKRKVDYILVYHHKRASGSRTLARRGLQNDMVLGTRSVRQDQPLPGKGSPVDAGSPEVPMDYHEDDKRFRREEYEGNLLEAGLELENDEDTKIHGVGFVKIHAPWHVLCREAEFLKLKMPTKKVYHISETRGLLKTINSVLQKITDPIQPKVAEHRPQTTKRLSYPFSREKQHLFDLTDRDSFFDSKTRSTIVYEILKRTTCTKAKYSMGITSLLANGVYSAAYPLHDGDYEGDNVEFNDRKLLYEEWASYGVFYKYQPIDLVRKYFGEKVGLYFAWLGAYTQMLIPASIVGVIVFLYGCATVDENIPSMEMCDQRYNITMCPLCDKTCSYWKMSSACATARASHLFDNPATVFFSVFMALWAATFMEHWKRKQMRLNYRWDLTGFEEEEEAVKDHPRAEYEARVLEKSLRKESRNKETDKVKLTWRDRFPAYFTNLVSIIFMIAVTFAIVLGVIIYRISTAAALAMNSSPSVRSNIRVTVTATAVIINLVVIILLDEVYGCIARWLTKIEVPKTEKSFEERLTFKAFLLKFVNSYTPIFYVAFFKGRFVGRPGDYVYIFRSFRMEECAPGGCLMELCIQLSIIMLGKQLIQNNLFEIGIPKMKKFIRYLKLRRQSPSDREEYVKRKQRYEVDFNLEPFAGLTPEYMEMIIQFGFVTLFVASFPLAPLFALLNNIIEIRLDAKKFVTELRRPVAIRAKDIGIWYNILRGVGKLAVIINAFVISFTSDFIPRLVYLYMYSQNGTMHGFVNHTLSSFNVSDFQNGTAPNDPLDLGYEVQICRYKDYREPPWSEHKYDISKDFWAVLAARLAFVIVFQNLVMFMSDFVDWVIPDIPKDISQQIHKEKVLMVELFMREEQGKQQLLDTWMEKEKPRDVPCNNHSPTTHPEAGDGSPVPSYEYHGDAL
MEKK2wt PB1 HTS = raises or lowers MEK5 binding to wildtype human MEKK2 PB1 domain. AID 1531. 1.1% of 290,000 active. bead flow cytometry, Alexa488-MEK5 binding to MEKK2 WT; actives lie on both sides. binding response (% of control), % at 10 µM; in the data active = binding response below about 67% or above about 130%
TMEM16A act = activates or potentiates the mouse TMEM16A chloride channel. Q8BHY3. HEK293 TMEM16A/YFP-H148Q/I152L, iodide quench fluorescence; stronger effect = lower value. B-score at 10 µM. 0.3% of 340,000 active. AID 623877;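 active = fluorescence-ratio B-score plate-corrected deviation score at least 3 library SD below zero, with starting fluorescence score within 5 deviations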;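 also: channel opened by trigger with iodide after compound preincubation; score built on the fluorescence ratio of max minus min over baseline; more negative score means more quench and so TMEM16A activation or potentiation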
MEKK2mut PB1 HTS = signal of MEK5 binding to mutant human MEKK2 PB1 domain; bead flow cytometry, Alexa488-MEK5 binding to MEKK2 mutant; percent response, % at 10 µM; 0.35% of 290,000 active; in the data active = percent response above about 24%, passing the limit was not always enough
NTR1 agonist = agonists of human neurotensin receptor NTR1; P30989; NTR1-U2OS beta-arrestin-GFP spot imaging, agonist mode; 0.17% of 330,000 active; AID 493036; activation, % at 20 µM;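 active = activation at or above 40% of the spot to cytoplasm intensity ratio, with at least 20 cells analyzed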;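 also: 0% = DMSO without peptide and 100% = 100 nM NTR1 peptide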
MEKK3 PB1 HTS = modulators (inhibitors or enhancers) of MEK5 binding to human MEKK3 PB1 domain; AID 1529; 1.4% of 290,000 active; binding response (% of control), % at 10 µM; Q99759; bead-based flow cytometry, Alexa488-MEK5 binding to MEKK3; actives lie on both sides; 0 = blocked by unlabeled MEK5, 100 = vehicle;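 active = binding response more than 3 SD above or below the average of its plate-row segment, actives on both sides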;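 also: Alexa488 bead fluorescence after subtracting the streptavidin-only scavenger bead signal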
TMEM16A reconf = TMEM16A (mouse) chloride channel inhibition, re-confirmation; AID 652189; shares compounds with TMEM16A inh; inhibition, % at 10 µM; HEK293 TMEM16A/YFP-H148Q, iodide quench fluorescence; ionomycin added to raise cell calcium; 39% of 2,300 active;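 active = mean duplicate percent inhibition, scaled so buffer wells are 0 and the reference blocker 100, over three buffer SD above buffer mean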
HEK293 Ca mobil = calcium mobilization counter-screen hit for TMEM16A inhibitor series. calcium response (% of ionomycin), % at 10 µM. 2% of 2,300 active. TMEM16A/YFP HEK293, Fluo4 calcium mobilization. shares compounds with TMEM16A inh;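 active = duplicate-averaged calcium signal over 20% of the ionomycin maximum, relative to buffer baseline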;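 also: each well's signal is peak minus trough fluorescence divided by its pre-addition baseline; 0% = buffer wells and 100% = ionomycin wells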
Parental YFP cnt = acts in parental YFP-HEK293 cells lacking TMEM16A, counter-screen; shares compounds with TMEM16A inh; iodide YFP quench, ionomycin; AID 652233; YFP ratio F(max-min)/F0 at 10 µM; 2,300 tested, under 10 active;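 active = yellow fluorescent protein signal ratio exceeding the buffer control mean by over 5 SD of those controls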;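 also: ratio is mean of duplicate wells from kinetic YFP trace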
ClC-1 rat inh = blocks the rat ClC-1 voltage-dependent chloride channel | shares compounds with TMEM16A inh | CHO ClC-1-YFP, iodide influx fluorescence quench; iodide control reads 0, buffer control 100 | ratio percent, % at 10 µM | 2,300 tested, under 10 active | AID 652236;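 active = duplicate-mean ratio percent above the mean of iodide-only control wells, which defines zero, plus 5 of their SD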;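 also: higher percent means stronger block of ClC-1 iodide influx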
Active calls of the source: *; i = inactive; / = no result given. Shown are actives, neighbours in structure and some others; about 3.4% of the full set was active somewhere.

SMILES	TMEM16A inh	MEKK2wt PB1 HTS	TMEM16A act	MEKK2mut PB1 HTS	NTR1 agonist	MEKK3 PB1 HTS	TMEM16A reconf	HEK293 Ca mobil	Parental YFP cnt	ClC-1 rat inh
COc1ccc(C(CC(=O)O)N2C(=O)CCC2=O)cc1 (stereo unspecified)	i	103	i	3	1	102	/	/	/	/
COc1ccc(NC(=O)CCC(=O)OCC(=O)c2ccc(Oc3ccc([N+](=O)[O-])cc3)cc2)cc1	i	105	i	1	0	113	/	/	/	/
Cc1nc2ccc(NS(=O)(=O)c3c(F)cc(F)cc3Br)cc2s1	/	/	i	/	0	/	/	/	/	/
Cc1cc(=O)oc2cc(OCC(=O)OCC(=O)N3CCc4ccccc43)ccc12	25*	108	i	4	-2	106	i	i	-1.3	2
Fc1ccc(Nc2nnc(C(F)(F)F)s2)cc1Cl	100*	99	-6.8*	2	6	101	49%*	i	-1.3	-43
CN(C1CCCCC1)C(CNS(=O)(=O)c1ccccc1)c1ccccc1 (stereo unspecified)	i	95	i	-3	0	93	/	/	/	/
CCOc1cc(/C=N/N=C(/N)c2nonc2N)cc(Br)c1OCc1ccc(Cl)cc1	100*	90	i	-4	2	96	i	i	-1	1
CCCc1ccc(Oc2c(-c3ccc(O)c(C)c3O)n[nH]c2C)cc1	100*	94	i	-3	18	98	i	i	-1.2	-7
CCCSc1nnc(NC(=O)Nc2ccc(C)cc2)s1	i	104	i	6	3	111	/	/	/	/
O=C(c1cn(-c2ccccc2)nc1-c1cccs1)N1CCN(c2ccc(F)cc2)CC1	i	103	i	10	5	111	/	/	/	/
O=C(Nc1ccc(Br)cc1)c1cccc(S(=O)(=O)Nc2cnc3ccccc3c2)c1	100*	98	i	-1	4	101	45%*	i	-1	-30
OCCNCc1cc(Br)ccc1OCc1ccc(Cl)cc1	i	/	i	/	4	/	/	/	/	/
Cc1c(Cl)c(C(=O)NC2C3CC4CC(C3)CC2C4)nn1C (stereo unspecified)	100*	93	i	3	0	107	i	i	-0.96	-1
COc1ccc(N2CCN(C(=O)CN(Cc3ccc(Cl)cc3)S(C)(=O)=O)CC2)cc1	i	97	i	-6	-1	97	/	/	/	/
Cn1c(=O)oc2cc(S(=O)(=O)NCCC(=O)NC3CCCC3)ccc21	100*	105	i	6	1	99	i	i	-1	-9
CC(NC(=O)Nc1cccc([N+](=O)[O-])c1)(C(F)(F)F)C(F)(F)F	100*	101	i	-4	0	98	i	i	-0.88	-14
COc1ccc(C(CCN2CCOCC2)c2c(OC)cc(OC)c3c(-c4ccccc4)cc(=O)oc23)cc1 (stereo unspecified)	/	/	i	/	3	/	/	/	/	/
CCC(C)(C)NC(=O)C(c1ccc(OC)cc1)N(C(=O)CCC(=O)Nc1cc(C)on1)c1ccc2c(c1)OCCO2 (stereo unspecified)	i	107	i	8	0	106	/	/	/	/
Cc1ccc(CNn2cnnc2SCc2ccc(F)cc2)cc1	100*	104	i	6	0	71	i	i	-1.3	4
Cc1ccc2sc(N(CCCN(C)C)C(=O)c3ccc(S(=O)(=O)N4CCCCCC4)cc3)nc2c1C	i	/	i	/	12	/	/	/	/	/
CC1CCCCN1C(=O)CCc1nnc(Cc2c[nH]c3ccccc23)o1 (stereo unspecified)	i	93	i	-10	-2	97	/	/	/	/
Cn1c(SCC(=O)Nc2ccc(N3CCOCC3)cc2)nnc1-c1ccccc1F	i	99	i	0	0	101	/	/	/	/
O=C1CCC(C(=O)OCC(=O)Nc2ccc(Cl)cc2C(F)(F)F)=NN1	/	/	i	/	2	/	/	/	/	/
Cc1n[nH]c(C)c1CCN(C)Cc1cn(C)nc1-c1ccccc1F	i	91	i	-9	0	97	/	/	/	/
CCOc1ncccc1C(=O)OCC(=O)Nc1nnc(-c2ccccc2)o1	i	/	i	/	0	/	/	/	/	/
SMILES	TMEM16A inh	MEKK2wt PB1 HTS	TMEM16A act	MEKK2mut PB1 HTS	NTR1 agonist	MEKK3 PB1 HTS	TMEM16A reconf	HEK293 Ca mobil	Parental YFP cnt	ClC-1 rat inh
N#Cc1ccsc1NC(=O)CSc1ncnc2ccccc12	100*	107	i	6	2	105	i	i	-1.2	-2
CCCCOc1ccc(Br)cc1CSC(=N)N	/	123	i	5	/	111	/	/	/	/
Cc1ccc(F)cc1NC(=O)c1ccc(NS(=O)(=O)c2ccc(Br)s2)cc1	25*	100	i	-1	1	105	i	i	-0.85	0
COc1ccc(N(CC(=O)Nc2ccccc2C)S(=O)(=O)c2ccccc2[N+](=O)[O-])c(OC)c1	i	89	i	-8	0	97	/	/	/	/
CCCCn1c(CN2CCN(c3cccc(Cl)c3)CC2)nc2c1c(=O)n(C)c(=O)n2C	25*	100	i	-5	18	99	i	i	-1.1	-12
Cc1ccccc1-c1cc(-c2ccccc2O)n[nH]1	25*	102	i	1	6	102	i	i	-1.2	-14
CCN(CC(=O)NCc1cccs1)C(=O)COc1ccc(C(N)=O)cc1	/	/	i	/	-2	/	/	/	/	/
COC(=O)C(Cc1c[nH]c2ccccc12)N1CCS(=O)(=O)CC1 (stereo unspecified)	i	103	i	2	1	101	/	/	/	/
CC(Oc1ccccc1)C(=O)Nc1ccc(NC(=O)c2ccccc2)cc1 (stereo unspecified)	i	100	i	1	1	101	/	/	/	/
CC(C)CC(=O)Nc1nnc(SCC(=O)NCc2ccco2)s1	i	100	i	2	1	99	/	/	/	/
O=C(CCNS(=O)(=O)c1ccccc1)N1CCN(c2ccccc2)CC1	i	102	i	-2	0	106	/	/	/	/
C=CCNC(=O)c1onc(CSc2ccccc2)c1C(=O)O	i	114	i	6	-3	110	/	/	/	/

High-throughput results as filed in PubChem BioAssay.
